Screening results (PubChem BioAssay)
An excerpt weighted towards active compounds, which were near 1.3% of everything screened.
Keap1-Nrf2 PPI: Keap1-Nrf2 protein-protein interaction inhibitors, primary screen, biochemical, fluorescence polarization, single point; Kelch-like ECH-associated protein 1 (Homo sapiens), Q14145; Keap1 Kelch-Nrf2 peptide fluorescence polarization, 1536-well; inhibition, % at 9.4 µM; 340,000 compounds, 0.15% hits; AID 504523, 2011; in the data active = inhibition above about 12%;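 note: human Keap1 Kelch domain with fluorescein labeled Nrf2 9mer peptide probe; 0% = neutral control wells and 100% = peptide positive control; higher means more block of Keap1 binding to Nrf2 peptide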
Target sequence (Q14145 whole entry, looked up, the tested form may be a part): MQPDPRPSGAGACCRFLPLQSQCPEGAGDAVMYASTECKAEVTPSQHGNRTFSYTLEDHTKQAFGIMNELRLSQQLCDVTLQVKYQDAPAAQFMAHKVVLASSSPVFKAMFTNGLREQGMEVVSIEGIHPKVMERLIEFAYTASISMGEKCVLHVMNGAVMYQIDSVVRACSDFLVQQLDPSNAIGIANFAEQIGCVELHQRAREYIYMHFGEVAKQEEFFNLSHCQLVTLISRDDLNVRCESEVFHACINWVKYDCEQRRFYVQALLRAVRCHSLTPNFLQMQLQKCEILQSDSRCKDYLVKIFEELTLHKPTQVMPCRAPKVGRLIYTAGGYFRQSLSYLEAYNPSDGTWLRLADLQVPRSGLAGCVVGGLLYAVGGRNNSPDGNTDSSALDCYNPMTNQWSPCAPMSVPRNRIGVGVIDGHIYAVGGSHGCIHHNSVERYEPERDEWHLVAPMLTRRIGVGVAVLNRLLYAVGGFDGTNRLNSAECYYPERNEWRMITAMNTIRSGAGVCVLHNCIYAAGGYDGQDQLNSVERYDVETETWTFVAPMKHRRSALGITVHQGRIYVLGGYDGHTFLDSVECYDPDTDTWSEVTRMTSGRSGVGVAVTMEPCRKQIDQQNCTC
RTF Ca sens inh: cardiac RTF calcium sensitivity inhibitors, primary screen, biochemical, IANBD-TnC fluorescence, EC70 calcium; 340,000 compounds, 0.12% hits; Troponin I, cardiac muscle (Homo sapiens) + Troponin T, cardiac muscle (Homo sapiens) + …; IANBD-labeled cardiac RTF, Ca2+ fluorescence; inhibition, % at 7.15 µM;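 active = inhibition above the mean inhibition of all tested compounds plus 3 SD, cut at about 17% in these data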;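 note: assay run at fixed EC70 calcium of 1.6 mM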
RTF Ca sens act: cardiac RTF calcium sensitivity activators, primary screen, biochemical, IANBD-TnC fluorescence, EC20 calcium; 340,000 compounds, 0.24% hits; Troponin I, cardiac muscle (Homo sapiens) + Troponin T, cardiac muscle (Homo sapiens) + …; activation, % at 7.2 µM; IANBD-labeled TnC RTF fluorescence at EC20 calcium; 0% EC20 calcium, 100% full calcium;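 active = activation above the mean over all tested compounds plus 3 SD, cut at about 30% in these data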;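 note: rise in fluorescence read as greater calcium sensitivity of cardiac thin filaments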
CRFBP-R2 agonist: agonists of CRF-BP/CRF-R2 complex, primary screen, cell-based, HEK293, calcium dye fluorescence, uHTS | CRF-binding protein / CRF receptor 2 complex (human) | calcium dye fluorescence (FLIPR); percent of saturating CRF peptide response | activation, % at 13.2 µM | 350,000 compounds, 0.46% hits;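 active = activation of at least 50%, plus an integration ratio under a set limit after plate pattern correction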;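 note: plate controls were neutral control wells without compound for no effect and CRF at EC100 for full effect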
CRFBP-R2 block: antagonists of CRF-BP/CRF-R2 complex, primary screen, cell-based, HEK293, calcium dye fluorescence, uHTS; CRF-induced calcium fluorescence; inhibition, % at 11.8 µM; 350,000 compounds, 0.59% hits;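 active = inhibition of the ligand-induced calcium signal above about 50% at the single tested concentration, limit read from the data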
LANA DNA inh: inhibitors of KSHV C-LANA binding to DNA, primary screen, biochemical, fluorescence polarization, FAM-LBS DNA, MBP-C-LANA, single point. AID 504423, 2011. 340,000 compounds, 0.078% hits. Kaposi's sarcoma herpesvirus LANA C-terminal domain (residues 932-1162) DNA binding. inhibition, % at 9 µM;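 active = highest replicate inhibition at or above 60% at 9 µM, even if other replicates fall short; inactive = all replicates below 60% inhibition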;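 note: 0% = neutral control wells and 100% = 4 µM acridine orange control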
Active calls of the source: *; i = inactive; . = no result given; + = active, no number.

SMILES	Keap1-Nrf2 PPI	RTF Ca sens inh	RTF Ca sens act	CRFBP-R2 agonist	CRFBP-R2 block	LANA DNA inh
NC(=O)COc1ncn(-c2ccccc2)n1	0	-6	-7	1	57*	0
CCCCOc1ccc(/C=C(\C#N)C(=O)NC2CC2)cc1	.	.	.	-5	-6	.
COc1ccc(NC(=O)C(=O)NNC(=O)c2cccs2)c(OC)c1	2	-1	-7	-5	75*	-2
c1nnc(NC2=NCCCCC2)s1	1	-8	0	-1	11	1
Cc1cccc(CCN2C(Nc3ccccc3)=NC[C@@H]2CC(C)C)c1	0	-9	0	111*	21	3
Cc1cccc(NS(=O)(=O)c2cccc(C(=O)N3CCC3)c2)c1	-4	2	3	-1	-9	0
CC1CCCC(C)N1C(=O)CSc1nc(N)cc(N)n1 (centres undefined)	-5	2	-3	-2	-12	0
O=C(O)CN1C(=O)NC2NC(=O)NC21 (centres undefined)	-1	-5	2	-2	-7	0
COc1ccccc1/C=C/C=C1\Oc2c(ccc(O)c2CN(C)C)C1=O	-41	-147	107*	41	-33	11
CCOC1=C/C(=C/c2c(N)n3nc(CC(=O)N4CCCCC4)sc3nc2=O)C=CC1=O	-12	4	2	57*	-68	16
Cc1cccn2c(=O)c3cc(C(=O)N4c5ccccc5CC4C)n(C)c3nc12 (centres undefined)	-7	-12	7	1	16	0
CC(OC(=O)/C(C#N)=C/c1ccc(N(C)C)cc1)C(=O)NCc1ccco1 (centres undefined)	-1	-7	15	.	.	6
O=[N+]([O-])c1ccccc1/C=N/N1CCN(c2ccccn2)CC1	-2	5	-3	-4	7	2
COc1cccc(/C=C2\SC(=S)N(C(C(=O)O)c3ccccc3)C2=O)c1OC (centres undefined)	-1	5	-2	0	12	0
O=C1c2cccc3c([N+](=O)[O-])ccc(c23)C(=O)N1c1nccs1	-1	-11	2	23	83*	-1
Cc1ccc(-n2cnnn2)c2cccnc12	-6	-3	4	1	-15	0
COc1ccc(C(=O)Nc2cc(C(C)=O)c(C)oc2=O)cc1	-1	-11	0	0	-47	-1
CCOc1ccccc1N1CCN(C(=O)C2CSC3(C)CCC(=O)N23)CC1 (centres undefined)	2	-2	-4	-1	72*	-1
c1ccc(COc2cccc(CN3CCCCC3)c2)cc1	-1	0	-8	-1	10	1
COc1cccc(CNC(=O)C2CCC(=O)N(CC3CCCCC3)C2)c1OC (centres undefined)	-5	-6	1	3	92*	1
CC(=O)C1=C(O)C(=O)N(c2nccs2)C1c1ccccc1 (centres undefined)	-9	-5	-2	-3	94*	-2
CCN1/C(=C\c2ccc3cc(C)ccc3[n+]2CC)Sc2cc(C)c(C)cc21	-17	-104	58*	114*	-157	-69
CC(C)CC(=O)Nc1nnc(CSCc2ccc(F)cc2)s1	-2	-5	9	-1	-36	75*
O=C(C1CCCN(S(=O)(=O)c2cccc3cccnc23)C1)N1CCN(c2ccc(F)cc2)CC1 (centres undefined)	-1	-1	9	-1	79*	0
CCCCc1nc(Cl)c(C#N)c2c1CCCC2	0	4	-7	0	-6	0
SMILES	Keap1-Nrf2 PPI	RTF Ca sens inh	RTF Ca sens act	CRFBP-R2 agonist	CRFBP-R2 block	LANA DNA inh
N#CC1=C(N)C(C#N)(C#N)[C@H](c2ccncc2)[C@H]2CN(C(=O)OCc3ccccc3)CC=C12	0	-1	5	1	12	0
COc1cccc(CN2CCN(S(=O)(=O)c3ccc(NC(C)=O)cc3)CC2)c1OC	-6	-1	1	1	6	0
Cc1cccc(-c2noc(C(C)NC(=O)c3ccco3)n2)c1 (centres undefined)	0	-22	-8	1	108*	0
O=C(NC1(C(F)(F)F)NC(=O)N(c2ccc(F)cc2)C1=O)c1ccncc1 (centres undefined)	0	-7	0	1	1	0
CCCNC(=O)/C(=C/c1cn(S(=O)(=O)N(C)C)c2ccccc12)NC(=O)c1ccc(OC)cc1	6	-14	-2	78*	-167	2
C=CCNC(=O)/C(C#N)=C\c1cc(Cl)c(O)c(OCC)c1	-3	-11	4	7	-2	1
C=CCSc1nc2c(cc1C#N)CCC2	0	-5	1	1	18	0
O=c1c2ccccc2nc2n1CCC2	3	3	-1	2	-1	2
CN(C)S(=O)(=O)c1cccc(C(=O)NCC2CCCO2)c1 (centres undefined)	3	-6	-4	0	-1	1
O=C(O)c1ccc(CSc2nc3ccccc3c(=O)n2-c2ccccc2)cc1	30*	-10	4	-2	-7	28
COc1ccccc1C1C2=C(N=c3s/c(=C/c4cccc(OCC(=O)O)c4)c(=O)n31)c1ccccc1CC2 (centres undefined)	-4	-17	0	0	65*	5
CCCOC(=O)c1ccc(Oc2cn[nH]c2-c2ccc(OCC)cc2O)cc1	4	-4	-3	-5	107*	0
CCCCCCCCNc1ccccc1S(=O)(=O)NCc1ccccc1	-4	0	-3	1	-17	1
CC(=O)Nc1ccc(NC(=O)c2ccc(Cl)nc2)cc1	-3	-3	1	-1	-6	0
Cc1c(C(=O)NCc2ccco2)oc2c(Cl)cccc12	1	0	-4	1	2	-1
N#Cc1c(Cl)nc2c(c1C#N)CCCC2	5	-2	5	-2	107*	-1
Cc1cc(C)c(NC(=O)/C(=C/c2ccccc2)c2ccccc2)c(C)c1	-1	-3	-5	0	67*	-2
O=c1c2ccccc2c(-c2ccc(O)cc2)nn1-c1cccc(C(F)(F)F)c1	-3	0	0	1	57*	0
O=C(NCN1CCCCC1)c1cnccn1	1	-7	2	0	51*	-3
Cc1nn(C)c(C)c1N1C(=O)c2cccc3c(N)ccc(c23)C1=O	116*	i	+	330*	-398	183*
